Measured values from the supplement of paper PMC13380429.
Unmarked numbers belong to inactive results.

Tested on: Vero E6 infected with SARS-CoV-2
Assay: inhibition of SARS-CoV-2 cytopathic effect; higher = more antiviral protection, active = above 15
Conditions: 48 h

Structure (SMILES)	inhibition of SARS-CoV-2 cytopathic effect (1 nM) [%]	inhibition of SARS-CoV-2 cytopathic effect (8.33 nM) [%]	inhibition of SARS-CoV-2 cytopathic effect (100 nM) [%]	inhibition of SARS-CoV-2 cytopathic effect (833.33 nM) [%]	inhibition of SARS-CoV-2 cytopathic effect (10000 nM)
O=S(=O)(c1cccc2c(O)nccc12)N1CCCNCC1 [hydroxyfasudil]	-1.12	-1.29	-1.81	-2.35	-0.71%
N#Cc1cnc2c(Cl)cc(NCc3cn(CCN4CCCCCC4)nn3)cc2c1Nc1ccc(F)c(Cl)c1 [cot-inhibitor-1]	-0.74	2.31	-0.11	-2.18	-14%
Cc1ccnc(NC(=O)C(C)c2cccc(C(=O)c3ccccc3)c2)c1 (stereo not given) [piketoprofen]	0.01	0.74	2.28	-1.34	3.81%
NC(=O)CCCCC1CCSS1 (stereo not given) [lipoamide]	1.2	1.81	-0.52	-3.3	3.78%
COc1ccc(-c2ccc(=N)n(CCCC(=O)O)n2)cc1 [gabazine]	0.8	2.86	5.99	-1.31	-0.62%
COc1cc(-c2cc(-c3cccc(O)c3)cnc2N)cc(OC)c1OC	-0.86	-1.83	-1.83	1.55	2.09%
CC(C)C[C@@H](N)C1(c2ccc(Cl)cc2)CCC1	-0.06	-2.41	-2.87	-1.42	-7.34%
Nc1nc(N)nc(NC2CC2)n1 [cyromazine]	-2.63	-0.52	2.15	2.37	0.6%
COC(=O)c1cc(OC)c2c(c1-c1c(CO)cc(OC)c3c1OCO3)OCO2 [bicyclol]	-2.07	1.38	-0.88	-0.4	-3.03%
Cc1cc(C(=O)N2Cc3cnn(C)c3Nc3ccccc32)ccc1CNC(=O)N1CCC[C@H]1C(=S)N1CCCN(C)CC1	-0.76	-1.38	-3.62	-1.74	-2.86%
Cn1ccnc1S [methimazole]	0.07	2.09	0.26	0.56	0.22%
CCCCN1CCCCC1C(=O)Nc1c(C)cccc1C (stereo not given) [bupivacaine]	2.92	-0.56	-2.62	1.82	0.61%
CC(C)(Sc1cc(C(C)(C)C)c(O)c(C(C)(C)C)c1)Sc1cc(C(C)(C)C)c(O)c(C(C)(C)C)c1 [probucol]	-0.06	2.66	0.1	-0.2	1.98%
COc1ccc(CNC(=O)Nc2ncc([N+](=O)[O-])s2)cc1	-1.91	2.48	-0.26	-1.47	2.28%
CO[C@H]1/C=C/O[C@@]2(C)Oc3c(C)c(O)c4c(O)c(c(/C=N/N5CCN(C)CC5)c(O)c4c3C2=O)NC(=O)/C(C)=C\C=C\[C@H](C)[C@H](O)[C@@H](C)[C@@H](O)[C@@H](C)[C@H](OC(C)=O)[C@@H]1C [rifampin]	-3.64	-3.69	-2.5	-3.32	-1.54%
CCOC(=O)Nc1ccc(NCc2ccc(F)cc2)nc1N [flupirtine]	0.67	0.58	-1.4	0.07	1.37%
Cc1c(O)c(=O)ccn1C [deferiprone]	0.05	0.64	1.45	3.35	0.91%
CCN(CC)CCCCNc1ncc2cc(-c3cc(OC)cc(OC)c3)c(NC(=O)NC(C)(C)C)nc2n1	-0.74	1.53	-0.45	-4.96	45.1% (active)
FC(F)(F)C(F)(F)C(F)(F)N(C(F)(F)C(F)(F)C(F)(F)F)C(F)(F)C(F)(F)C(F)(F)F [perfluamine]	-4.49	-1.58	-5.22	-3.78	-1.62%
c1ccc2c(CCNc3ccc(Nc4ccncc4)cc3)c[nH]c2c1 [serdemetan]	-2.3	-1.01	-2.55	-0.64	22.1% (active)

Structure (SMILES)	inhibition of SARS-CoV-2 cytopathic effect (1 nM) [%]	inhibition of SARS-CoV-2 cytopathic effect (8.33 nM) [%]	inhibition of SARS-CoV-2 cytopathic effect (100 nM) [%]	inhibition of SARS-CoV-2 cytopathic effect (833.33 nM) [%]	inhibition of SARS-CoV-2 cytopathic effect (10000 nM)
CC(CCc1ccc(O)cc1)NCCc1ccc(O)c(O)c1 (stereo not given) [dobutamine]	-0.38	-2.55	-1.12	-2.15	-0.94%
CC#C[C@]1(O)CC[C@H]2[C@@H]3CCC4=CC(=O)CCC4=C3[C@@H](c3ccc(N(C)C)cc3)C[C@@]21C [mifepristone]	-1.56	0.62	3.53	-4.55	8.14%
NC(N)=Nc1nc(CSCC/C(N)=N/S(N)(=O)=O)cs1 [famotidine]	-4.18	-3.04	2.88	4.59	-0.5%
C#CCOC(=O)C1=CCCN(C)C1 [arecaidine-propargyl-ester]	-3.75	0.55	-0.74	-1.69	2.67%
C[C@@H](O)[C@H]1C(=O)N2C(C(=O)O)=C(S[C@@H]3CN[C@H](CNS(N)(=O)=O)C3)[C@H](C)[C@H]12 [doripenem]	-0.14	0.27	-2.53	-0.35	0.46%
COc1cc2c(NC3CCN(C)CC3)nc(N3CCCN(C)CC3)nc2cc1OCCOCCN(C)C	-0.25	0.8	-0.4	2.99	-3.09%
COC(=O)Nc1nc2cc(C(=O)c3cccs3)ccc2[nH]1 [nocodazole]	2.2	3.05	0.53	1.99	-1.47%
Cn1ncc(Cl)c1-c1cc(C(=O)N[C@H](CN)Cc2cccc(F)c2)sc1Cl	0.2	-1.05	-0.95	-0.24	-2.44%
COc1cccc([C@@H](C)NCCCc2ccccc2Cl)c1 [tecalcet]	1.64	1.12	3.52	-0.64	-3.1%
N#C/C(=C\c1cn(-c2ccccc2)c2ccccc12)C(=O)O	-0.26	-0.12	-0.58	1.6	-2.52%
Cc1cc(OCc2nc(-c3ccccc3Cl)cs2)ccc1OCC(=O)O [GPR120-modulator-1]	-0.13	2.43	-1.19	-1.62	-2.32%
O=C(CC(c1ccccc1)c1ccccc1)N1CCN(C(c2ccccc2)c2ccccc2)CC1	-0.56	-1.82	-3.93	1.53	3.27%
Cc1ncc([N+](=O)[O-])n1CC(O)CCl (stereo not given) [ornidazole]	-2.81	0.99	1.14	-1.29	1.51%
O=C(Nc1ccc(C(O)(C(F)(F)F)C(F)(F)F)cc1)c1ccc(C(F)(F)F)cc1	0.8	1.24	0.25	1.02	1.6%
COC(=O)C1=C(C)NC(C)=C(C(=O)O[C@H]2CCN(Cc3ccccc3)C2)[C@H]1c1cccc([N+](=O)[O-])c1 [barnidipine]	2.33	1.62	1.31	3.84	-0.56%
Cc1c(OCC(F)(F)F)ccnc1C[S+]([O-])c1nc2ccccc2[nH]1 (stereo not given) [lansoprazole]	3.22	0.73	-0.31	-1.96	-1.14%
OC[C@H]1O[C@H](O[C@]2(CCl)O[C@H](CCl)[C@@H](O)[C@@H]2O)[C@H](O)[C@@H](O)[C@H]1Cl [sucralose]	0.95	0.58	0.66	-0.54	-0.48%
NS(=O)(=O)NCCNc1nonc1/C(=N/O)Nc1ccc(F)c(Br)c1	-1.72	-0.99	-3.11	3.1	-1.01%
CC[C@H](C)[C@H](N)C1=N[C@H](C(=O)N[C@@H](CC(C)C)C(=O)N[C@H](CCC(=O)O)C(=O)N[C@H](C(=O)N[C@H]2CCCCNC(=O)[C@H](CC(N)=O)NC(=O)[C@@H](CC(=O)O)NC(=O)[C@H](Cc3cnc[nH]3)NC(=O)[C@@H](Cc3ccccc3)NC(=O)[C@H]([C@@H](C)CC)NC(=O)[C@@H](CCCN)NC2=O)[C@@H](C)CC)CS1 [bacitracin]	-0.71	2.89	-2.3	-1.54	-0.85%
